# Measurements: PubChem BioAssay
# Active and inactive are the calls of the source. How the calls were made is not given here.
# Target: Pantothenate synthetase (Mycobacterium tuberculosis (strain ATCC 25618 / H37Rv)) (UniProt P9WIL5)
# Assay: Coupled enzyme confirmation of inhibitors against recombinant Mtb PanC (AID 375);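 further: 0% = full reaction with vehicle and 100% = no enzyme background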
# Details: coupled enzyme assay; at 10 µM, hits give high values
# Pantothenate synthetase (Mycobacterium tuberculosis (strain ATCC 25618 / H37Rv)), sequence (P9WIL5 whole entry, looked up): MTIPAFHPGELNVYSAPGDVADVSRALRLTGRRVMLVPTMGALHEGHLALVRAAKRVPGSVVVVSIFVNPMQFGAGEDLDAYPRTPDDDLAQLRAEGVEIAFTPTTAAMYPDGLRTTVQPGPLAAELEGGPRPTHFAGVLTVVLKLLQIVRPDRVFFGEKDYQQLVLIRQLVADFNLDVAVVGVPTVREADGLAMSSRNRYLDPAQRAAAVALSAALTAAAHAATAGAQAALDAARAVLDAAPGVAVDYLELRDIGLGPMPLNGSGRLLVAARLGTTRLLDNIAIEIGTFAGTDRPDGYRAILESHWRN
row,SMILES,inhibition
1,COc1cc(NC(=O)CC(C)C)ccc1NC(=O)c1ccco1,1% (inactive)
2,COc1ccc(S(=O)(=O)NCC(c2cccnc2)N2CCN(c3ccc(F)cc3)CC2)cc1C (stereo not given),0% (inactive)
3,OC[C@H]1O[C@@H](n2cnc3c(NC4CCCC4)ncnc32)[C@H](O)[C@@H]1O,1% (inactive)
4,c1ccc(Cn2nnnc2CN2CCCC2)cc1,0% (inactive)
5,CC(O)Cn1cnc2c1c(=O)n(C)c(=O)n2C (stereo not given),2% (inactive)
6,COCCCN(C)C1CCN(C(=O)Nc2ccc(F)cc2)CC1,0% (inactive)
7,COCC(=O)Nc1cc(OC)ccc1OC,3% (inactive)
8,CCOC(=O)c1cc2c(=O)n3ccccc3nc2n(CCCOC)c1=NC(C)=O,1% (inactive)
9,CC(C)n1c(=NC(=O)c2ccco2)c(C#N)cc2c(=O)n3ccccc3cc21,0% (inactive)
10,c1ccc(CCc2nn3c(Cn4cnc5ccccc54)nnc3s2)cc1,5% (inactive)
11,Cc1ccc(CCSCC(=O)O)cn1,0% (inactive)
12,CC(C)(C)Nc1nc(NC(C)(C)C)nc(-n2ccnc2)n1,0% (inactive)
13,Cc1cc(C)c(C(=O)CSc2nnc(-c3ccccc3Br)o2)cc1C,2% (inactive)
14,COc1ccc(Cc2nc3ccc(S(N)(=O)=O)cc3[nH]2)cc1OC,0% (inactive)
15,Cc1ccc(N2C(=O)c3oc4ccccc4c(=O)c3C2c2cccc(O)c2)nc1 (stereo not given),0% (inactive)
16,CCn1c(=O)cc(OCC(=O)Nc2nc(C)cs2)c2ccccc21,0% (inactive)
17,O=C(O)COc1ccc2occ(C(=O)c3ccccc3)c2c1,0% (inactive)
18,COC(=O)CCN1CCC(C(N)=O)CC1,1% (inactive)
19,CC(=Nc1ccc(C)c(C)c1)C1=C(O)CCC1=O,3% (inactive)
20,Cc1cnc(NC(=O)CSc2nc3ccccc3c(=O)[nH]2)s1,3% (inactive)

row,SMILES,inhibition
1,Clc1cccc(Nc2c3c(nc4ncnn24)CCC3)c1,0% (inactive)
2,COC(=O)c1ccsc1NC(=O)CN1C(=O)CCC1=O,0% (inactive)
3,c1ccc(-c2noc(C34CC5CC(CC(C5)C3)C4)n2)nc1,6% (inactive)
4,C=CCn1c(SCC(=O)NCC2CCCO2)nc2scc(-c3ccco3)c2c1=O (stereo not given),5% (inactive)
5,CC(=O)Nc1cccc(OCC(O)Cn2cnc3ccccc32)c1 (stereo not given),0% (inactive)
6,CCn1c(CNc2ccc(OC)cc2)nnc1SCC(=O)c1ccc(OC)cc1,0% (inactive)
7,O=C1CC(C2CCCO2)C(=O)N1Cc1ccccc1 (stereo not given),0% (inactive)
8,Nc1ncnc2oc(-c3ccco3)c(-c3ccco3)c12,2% (inactive)
9,CC(=O)Nc1ccc(S(=O)(=O)N2CCN(C(C)CCc3ccccc3)CC2)cc1 (stereo not given),2% (inactive)
10,O=S(=O)(NCc1cn2ccccc2n1)c1cc(F)ccc1F,2% (inactive)
11,O=C(CCNS(=O)(=O)c1ccc(Br)s1)N1CCCCC1,0% (inactive)
12,Cc1ccc2c(c1)nnn2C1CCN(C(=O)NC23CC4CC(CC(C4)C2)C3)CC1,0% (inactive)
13,CC(C)CNS(=O)(=O)c1ccc(OCC(=O)Nc2ccc3c(c2)OCO3)c(Cl)c1,6% (inactive)
14,O=C(CC(Cc1ccccc1)C(=O)O)NCCc1ccc2c(c1)OCO2 (stereo not given),1% (inactive)
15,CCCCCn1c(CN2CCN(C)CC2)nc2c1c(=O)n(C)c(=O)n2C,0% (inactive)
16,COc1cc(SC)ccc1C(=O)Nc1ccccc1C#N,0% (inactive)
17,O=C(OCn1nnc2ccccc2c1=O)c1cc2ccccc2o1,2% (inactive)
18,CCOc1ccc(OCC)c(NS(=O)(=O)c2ccc3c(c2)n(C)c(=O)c(=O)n3C)c1,3% (inactive)
19,O=C(CSc1nc2ccccc2o1)NC(=O)NCc1ccco1,0% (inactive)
20,CCOC(=O)Cn1nnnc1CN(Cc1ccc(OC)cc1)Cc1cc2cc(C)cc(C)c2[nH]c1=O,3% (inactive)
